Source: PubChem BioAssay (several laboratories)
PP5 primary = blocks human protein phosphatase 5 activity; inhibition, % at 6.7 µM; P53041; purified PP5c, OMFP substrate fluorescence; actives 0.18% (n = 320,000);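 active = inhibition above the campaign's mean inhibition across all tested compounds plus 3 SD, cut at about 9.5% in these data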
PP1 counter = counter-screen for PP5 inhibitors: inhibitors of human PP1-alpha; P62136; purified PP1alpha, OMFP fluorescence; inhibition, % at 6.7 µM; actives 0.9% (n = 320,000); AID 2235;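 active = inhibition above the mean inhibition of all tested compounds plus 3 SD, computed separately for each screening campaign, cut at about 15% in these data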
Target sequence (P62136 whole entry, looked up): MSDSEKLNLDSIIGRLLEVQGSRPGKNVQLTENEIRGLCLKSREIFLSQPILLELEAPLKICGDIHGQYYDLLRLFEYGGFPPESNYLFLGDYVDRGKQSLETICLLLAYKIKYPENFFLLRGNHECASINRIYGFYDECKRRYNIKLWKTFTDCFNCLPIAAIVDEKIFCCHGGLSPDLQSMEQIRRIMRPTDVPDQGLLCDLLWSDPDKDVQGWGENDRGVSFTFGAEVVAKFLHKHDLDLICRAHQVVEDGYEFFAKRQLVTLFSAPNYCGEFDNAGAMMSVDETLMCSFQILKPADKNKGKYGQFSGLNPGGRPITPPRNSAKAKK
Beta cell apopt = beta cell apoptosis inhibition; INS-1E cytokine-induced death, ATP luminescence, 48 h; percent of positive-control rescue, neutral wells zero; protection from apoptosis, % (concentration not given with the values); actives 0.8% (n = 300,000);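 active = Every replicate reaches about 75%, or at least half do and their mean reaches it too, limit read from the data; inconclusive = At least half of replicates reach the limit but their mean does not; inactive = Under half of replicates reach the limit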;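 also: higher means more ATP so stronger rescue from cytokine killing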
CSC inhib = blocks cancer stem cells. actives 1.1% (n = 300,000). inhibition, % at 7.5 µM. cancer stem cell-like cells viability, luminescence; in the data active = inhibition above about 75%; inconclusive = no clear call, values can overlap the other calls; tested in HMLE shEcad cells
SKKanGAS inh = blocks kanamycin growth of S. pyogenes SKKanGAS strain | inhibition, % at 7.5 µM | actives 1.3% (n = 300,000) | BacTiter-Glo, 6 h;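 active = mean replicate score, as percent of positive control median, at least 50; inconclusive = mean below 50 but one replicate at or above 50; inactive = mean and every replicate below 50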;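 also: strain carries kanamycin resistance gene driven by streptokinase promoter and grows in 40 µg/ml kanamycin; loss of luminescence reflects streptokinase promoter inhibition or plain growth inhibition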
PP1 confirm = human PP1 phosphatase inhibition, confirmation. shares compounds with PP1 counter. purified PP1alpha, OMFP substrate fluorescence. inhibition, % at 6.7 µM. actives 52% (n = 1,900);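 active = mean PP1 inhibition above a set limit taken from the earlier primary screen, cut at about 15% in these data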
PP5 counter = PP5 phosphatase inhibition, counter-screen for PP1 inhibitors. shares compounds with PP1 counter. purified PP5c, OMFP fluorescence. inhibition, % at 6.7 µM. actives 4% (n = 1,900);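 active = mean PP5 inhibition over triplicate wells above about 9.5% taken from the earlier PP1 screen, limit read from the data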
Each line names hits and unclear results; the compound was inactive in the other large screens (follow-up assays come after a bar, where shown). Only some compounds are listed: those with a hit (about 3.1% of all), similar ones and a draw of the others.

O=C1/C(=C/C=C/c2ccco2)SC(=S)N1c1ccc(O)cc1	PP1 counter 38 | PP1 confirm inactive | PP5 counter inactive
Nc1cccc(Nc2nc(OC(C(F)(F)F)C(F)(F)F)nc(OC(C(F)(F)F)C(F)(F)F)n2)c1	PP5 primary 18.8, PP1 counter 18.2 | PP1 confirm 16.4 | PP5 counter 15.1
c1ccc(-c2ccc(C3=Nn4c(nnc4-c4cc(-c5ccccc5)n[nH]4)SC3)cc2)cc1	PP1 counter 30 | PP1 confirm 33 | PP5 counter inactive
NS(=O)(=O)c1ccc(CCNC(=O)COC(=O)C2CCC2)cc1	none (no result: CSC inhib)
CC(C)CN1CCC(Oc2cccc(C(=O)NCCc3ccccc3)c2)CC1	none (no result: Beta cell apopt)
Cc1ccc(C(=O)Nc2nc(-c3ccccn3)cs2)o1	PP1 counter 23, SKKanGAS inh 77 | PP1 confirm inactive | PP5 counter inactive
CCCCCCNc1c([N+](=O)[O-])cc(C)cc1[N+](=O)[O-]	none
c1ccc(CCNc2nc(-c3ccccn3)cs2)cc1	PP1 counter 35, SKKanGAS inh 121 | PP1 confirm 44 | PP5 counter inactive
CSCCC(NC(=O)COc1ccccc1)C(=O)OCCOc1ccc(C)cc1 (stereo not given)	none (no result: CSC inhib, SKKanGAS inh)
COc1ccc(N(CC(=O)Nc2ccccc2C(=O)N2CCCC2)S(C)(=O)=O)cc1	none
COc1ccccc1CNC(=O)c1ccc2nc3[nH]c4ccccc4c3nc2c1	PP1 counter 21 | PP1 confirm 23 | PP5 counter inactive
COc1ccc(OC)c(/C=C/C(=O)OCC(=O)Nc2nnc(-c3ccccc3)o2)c1	PP1 counter 33 (no result: CSC inhib, SKKanGAS inh) | PP1 confirm 28 | PP5 counter inactive
CCOc1ccccc1N1C(=O)CC(Sc2n[nH]c(-c3ccccc3)n2)C1=O (stereo not given)	none
Cc1cc(NC(=O)c2ccc(F)cc2F)n(-c2nc3ccccc3[nH]2)n1	none
O=C1CCCC2=C1C(c1ccc(Cl)cc1)C1C(=O)c3ccccc3C1=N2 (stereo not given)	none
COC(=O)c1ccc(OCC(O)CN2C(=O)c3ccccc3S2(=O)=O)cc1 (stereo not given)	none
Cc1cccc(NC(=O)Cn2c(C)c(C#N)c3ccccc32)c1C	PP1 counter 21 | PP1 confirm 19 | PP5 counter inactive
O=C(O)CC12CC3CC(C1)CC(n1cncn1)(C3)C2	none
COCCn1c(=O)[nH]c(=O)c2c1nc(-c1ccc(-c3ccc(Cl)cc3[N+](=O)[O-])o1)n2Cc1ccccc1	PP1 counter 18 | PP1 confirm 38 | PP5 counter inactive
CC(=O)Oc1ccc2c(=O)c(Oc3ccccc3[N+](=O)[O-])coc2c1	PP1 counter 56 | PP1 confirm inactive | PP5 counter inactive
NC(=O)C1CCN(c2ncccc2[N+](=O)[O-])CC1	none
Cc1cc(N2C(=O)C(O)=C(C(=O)c3ccco3)C2c2cccc(Oc3ccccc3)c2)no1 (stereo not given)	PP1 counter 25 | PP1 confirm 26 | PP5 counter inactive
CCCCCCCCCn1c2c(c(=N)c3c1CCC3)CCCC2	none (no result: PP5 primary, PP1 counter, Beta cell apopt, CSC inhib)
O=C(COc1ccccc1C(=O)c1cnn(-c2ccccc2)c1)Nc1ccccc1	none
CCc1ccc(C(=O)COC(=O)c2cncc(Br)c2)cc1	none
